In this assay the test system is T1, BRK.
T1 construct: gene PTK6
The following applies: concentration: 1 μM, replicates: in singlicate; n = 1.
Consider `CN(c1ccc2c(c1)nc(NCc1ccccc1)n2C)c1ccnc(Nc2ccc(CS(C)(=O)=O)cc2)n1.Cl` [GW811603], for which the “%Inh” value amounted to 79%.
On to `COc1cccc(C2=C(Nc3cccc(O)c3)C(=O)NC2=O)c1` [SB-390771], for which the “%Inh” value is 33%.
Then `O=C(Nc1c(F)cccc1F)c1cc(C(=O)c2ccccc2F)c[nH]1` [GSK1326180], with 11%; and `CC(C)c1nc(-c2ccc(F)c(NS(=O)(=O)c3c(F)cccc3F)c2)c(-c2ccnc(Nc3ccc(N4CCOCC4)nc3)n2)s1` [GSK1804250], with 94.8%; and `Cl.O=C(Nc1ccc(Oc2ccc3[nH]c(NC(=O)c4ccco4)nc3c2)cc1)Nc1cc(C(F)(F)F)ccc1F` [GW683134], with 0%.
As for `c1ccc(Oc2ccc(Nc3ccnc4cc(-c5ccc(CN6CCCCC6)o5)ccc34)cc2)nc1` [GW567143], the “%Inh” value came out at 96.5%.
Then `N#CC1(c2cccc(C(=O)Nc3cccc(Oc4ccc5nc(NC(=O)C6CC6)sc5n4)c3)c2)CC1`, with 18%; and `CNc1nccc(-c2ccc3c(N)n[nH]c3c2)n1` [GSK2206003], with 10%; and `COc1cccc(NC(=O)NCCNc2ccnc(Nc3ccc(F)cc3)n2)c1` [GSK1379879], with 30%.
As for `Cc1cccc(Nc2nc(N[C@H]3CCCC[C@H]3N)ncc2C(N)=O)c1.Cl` [GSK986310], the “%Inh” value came out at 20%.
Consider `COC(=O)Nc1nc2cc(Oc3ccc(NC(=O)Nc4cccc(SC)c4)cc3)ccc2[nH]1.Cl` [GW697999], for which the “%Inh” value is 15%.
The figure for `CN(c1ccc(NC(=O)N2CCN(CCCN3CCOCC3)CC2)cc1)c1ccnc(Nc2ccc(CS(C)(=O)=O)cc2)n1.Cl` [GW830899] is 27%; for `O=C(Nc1n[nH]c2nc(-c3ccccc3O)ccc12)C1CC1` [SB-711880] it is 0%; for `CCn1c(-c2nonc2N)nc2c(-c3ccccc3)ncc(OCCCN)c21.O=C(O)C(F)(F)F.O=C(O)C(F)(F)F` [GSK260205] it is 0%.
On to `Cc1ccc(NC(=O)c2ccnc(N3CCCCC3)c2)cc1-c1ccc(C(=O)NCC2CC2)cc1` [GW775610], for which the “%Inh” value came out at 12%.
Regarding `O=C(O)C(F)(F)F.O=c1[nH]ccc2nc(N[C@@H]3CCNC3)nc(Nc3ccc4c(c3)S(=O)(=O)CC4)c12` [GSK2181306], the “%Inh” value worked out at 18%.
Then `Cc1ccccc1CC(=O)N1CCc2cc(-c3cn(C)c4ncnc(N)c34)ccc21` [GSK2603346], with 71%; and `Cc1ccc(O)cc1Nc1ccnc2cc(-c3ccc(CN4CCCCC4)o3)ccc12` [GW557777], with 99.5%; and `COc1ccc(C2=C(Nc3cccc(O)c3)C(=O)NC2=O)cc1` [SB-390766], with 21%.
For `Cc1ccc(O)cc1Nc1ccnc2ccc(C(C)(C)C)cc12` [GW856805], the “%Inh” value was 91.4%.
In the case of `O=C(Nc1n[nH]c2nc(-c3ccccc3)ccc12)C1CC1` [SB-708999], the “%Inh” value is 0%.
Turning to `NCCC(NC(=O)c1cc(Br)c(-c2ccnc3[nH]ccc23)s1)c1ccccc1.O=C(O)C(F)(F)F.O=C(O)C(F)(F)F` (stereo not shown) [GSK1307810], the “%Inh” value was 34%.
Turning to `CCOc1nccc(-c2c(-c3ccc(F)cc3)ncn2C2CCNCC2)n1` [SB-249175], the “%Inh” value is 0%.
Then `CN1CCN(Cc2ccc(NC(=O)Nc3ccc(N(C)c4ccnc(Nc5ccc(CS(C)(=O)=O)cc5)n4)cc3)cc2)CC1.Cl` [GW827654], with 8%; and `Cn1cc(-c2ccc3c(c2)CCN3C(=O)Cc2cc(F)cc(F)c2F)c2c(N)ncnc21` [GSK2634140], with 22%.
`Cl.Cl.NCC(NC(=O)c1cc(-c2cccnc2)c(-c2ccnc3[nH]ccc23)s1)c1ccccc1` (stereo not shown) [GSK1323434]: the “%Inh” value is reported as 7%.
As for `Cc1ccc(NC(=O)c2cccc(N3CCCCC3)c2)cc1-c1ccc(C(=O)NCC2CC2)cc1` [GSK1917008], the “%Inh” value turned out to be 22%.
Then `Cc1nn2c(=O)cc(N3CCO[C@H](C)C3)nc2n1Cc1cccc(Cl)c1Cl` [GSK2373693], with 13%; and `Cl.N#CCc1ccc(Nc2nccc(Nc3ccc(Oc4ccccc4)cc3)n2)cc1` [GW639905], with 60%; and `Cn1cc(-c2cnc(N)c3c(-c4ccc5c(c4)CCN5C(=O)Cc4ccccc4)csc23)cn1` [GSK2593074], with 92.2%.
The figure for `CC(=O)Nc1cn2nc(Oc3cccc(NC(=O)c4cccc(C(F)(F)F)c4)c3)ccc2n1` is 92.1%.
Regarding `O=C(Nc1n[nH]c2cc(-c3cccs3)ccc12)C1CC1` [SB-731284], the “%Inh” value was determined as 0%.
For `CN(c1ccc(NC(=O)Nc2cccc(Cl)c2)cc1)c1ccnc(N)n1.Cl` [GW830707], the “%Inh” value worked out at 8%.
The figure for `CCn1cnc2c(NCc3ccccc3)ncnc21` [SKF-96418] is 0%.
Then `CC(C)(C)c1ccc(C(=O)Nc2cn3cc(-n4ccnc4)ccc3n2)cc1`, with 15%; and `COc1cc(Nc2nccc(N3CCC(NS(=O)(=O)c4ccc(NC(C)=O)cc4)CC3)n2)cc(OC)c1OC` [GSK1379825], with 40%.
Then `CCNC(=O)/C=C/c1n[nH]c2cc(Sc3ccccc3C(=O)NC)ccc12`, with 15%.

Values taken from publication PMC5540273 (PLoS ONE, 2017).
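Also: KINOMEscan kinase panel screen.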
